In PubChem BioAssay AID1159506 (National Center for Advancing Translational Sciences (NCATS), 2015):
Whole data set: some 59,000 sequences, median the read-out near -0.00055, cut for the lowest 2% near -2. The full list was thinned out, with the lowest values kept by preference.

Assay: Identification of proteins required for the processing of the EWS-FLI1 nascent transcript;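 further: robust z of luciferase light less the median z of siRNAs with the same seed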
Settings: TC32 Ewing sarcoma NR0B1-luc vs CMV-luc (EWS-FLI1 target promoter against control promoter), 48 h; screened at 20 nM (by protocol)
How it was run: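 Readout: OneGlo luminescence, 48 h post-transfection, TC32-NR0B1-luc vs TC32-CMV-luc in parallel. siRNA 20 nM final, RNAiMax lipid, 600 cells/well; z-score-MAD transformed, then seed-adjusted.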

Sequence	seed-corrected z-score
UGUUGUUGUGACAAAAUCG against EIF5	0.296
UUCUGCAAAGCGCCACAGG against SLC22A31	-2.24
UCAAGCAUCGUGUUGAGCC against TGFBI	-0.445
UCAGCUCGGAUUUCACGGC against SHISA7	0.404
UCAUUUUCGACCACCUUUC against WBSCR16	-0.738
AUCUGUCUGAGUGCAAAUC against HIPK1	-0.0595
UCCGUUUCCACAUGGUCGC against TEKT4	0.747
UUCCGAAAUGAAAAGGAUC against GMPR2	0.18
AAAUGAUCUGGUUUCCUUC against OLFML1	-0.829
UUCGUUAAGCAAACACUCG against ADAMTS9	0.367
UUCUUGCCUAGACAGCACC against JAK1	0.139
GCUUGCACGACUCACAGAC against DEFB105A	1.34
UUCCGGUUCCUCAUCUUCU against NUCKS1	-0.00682
AUACUCCACACCACAAAGC against LTB4R	0.354
UACCGGGAUACAUGCAUGC against KIAA1551	-2.73
ACCGUUGUAGUCUCCAUCG against ANO1	-11.8
UUCUAUACCCAGUACAUGG against ZNF112	1.1
UUACGCAUAAUUUCCGUCA against VAMP5	-0.171
UUCCUAAUAAACCCAGCGC against SOWAHD	-0.0823
UACGUGCCGAGUCAUCAGU against DOK4	-2.12
UAAGCAUCCAGUAGGCAGG against XBP1	-3.08
AAACUUGUCAUCAGCACGC against MUC13	0.662

Sequence	seed-corrected z-score
AUGAGUACAGACAAGGUCC against DRD1	-0.626
UCGAUGUACACUUUGAGGC against B3GNT8	0.222
UCCUGCUUUAUAACUAGCC against ZNF621	-4.33
UAUGUAACUGACAAUGACG against ADGRA3	-0.447
UAGAGCACAGGAUAGAACC against RAP1GAP	0.295
AAUGGUAAACUUGAUUUCA against TP53I11	0.091
UUCGCUGACUCUGUAACCC against CACNB4	-0.0786
UUCGGGUCCACUGAUUUCC against CHMP4B	-1.35
UCGCUGUCCUUUAAGAGGC against NKAIN4	-0.183
UACAGCAUCGUCUUCUACC against TMEM246	0.565
UGUUUGACCAUUCCGUAUC against VRK1	0.29
UCAAAUACUGGUCGAAUUC against SOX7	0.0233
UUGGUGGUGAACAUAGGGA against TAL1	-0.201
GGCUGGUCGUGAUCUUUCC against SPDYE2	0.846
ACAAUUUCAAGCUCCUGUC against MAGOHB	-1.58
ACUCGAAGCAUCUCGAUGG against HAS3	-0.313
UAAUUGAGUUUCUAAAGUG against CDKAL1	-0.809
UGAUGUUUCGCAGGCACCG against CRHR1	0.0226
UUCAUUAUGUGGAACAUAC against CYP19A1	-1.02
UUAGCUGCGUCAGAUAUCG against RPS6KA2	-2.67
AAUGGACCUAGAUUUCAGG against C16orf59	1.27
UCGAUUAAAACCGCGAUCG against PPP2R1B	-0.365

Sequence	seed-corrected z-score
AUCCAUGUCAGCGUGAGUC against PSD2	-0.273
UAUAACAGCAGUAUCUGUC against TMEM215	0.183
UUGAAUUUAAGAGAAAGGA against NPR3	0.283
AAAGUUCUCGAAAUGCUUC against GLOD4	-0.0199
UCCUGCUACAUUUACAUCG against FERMT1	-3.31
AAGGGUAUCUGAGUCCUUG against RC3H2	-0.0262
GAAUUUCAGCCGUAGCACG against TMUB1	-2.19
UGUUGUUUACGUUCGAUUG against ADD3	-0.745
AGCUGCUAAACUUUCAUCC against JAKMIP2	-2.59
UUCUGUCCAAUUGUCGCUG against JTB	-0.0311
UCCAGUGCAAUGACUCUUG against ZNF114	-2.45
UUUUCAUCUGGUAAAAGGG against FAM13C	-1.06
ACAGGUGCAAACAAAGAGC against TMEM167B	-2.18
AAGAAUUCCAUACAUCUUC against ACKR1	-0.0448
UAGGGAACUCGUAUCUAGC against RNF213	0.191
UUCGCUUCCAGUUCACCUC against MBOAT1	0.704
AAACUUAUACUUCUGGUAC against VBP1	-0.149
UCUAAUACAAGGUUCAUAU against SNRPEP2	-2.56
UCACUUAGCAUGGGUAUUG against TMOD4	-0.648
UUCCCAUUGAUACUCAUGG against LECT1	-0.035
UCUCGGUUCAUUUUCUUGA against HOXC10	0.936
UUAUCACCCAUAGGAGCCU against LOC400965	0.18

Sequence	seed-corrected z-score
UCUCUCAUCAAUAUGCUCU against MTHFD2	0.352
AUAGAUGCGAUCUAUGAGC against TRE17	0.156
UGAUCGUACAGGUGCAUCG against IL1B	-0.147
AAGCUUCUUAACUUCAUUC against RPL14P1	-3.84
UGUGUCCCUCCCAAUCUCC against GGT2	0.0675
UCUUGACUGACUUUCUUCU against FAM173B	-2.2
UUUGGGCCUGCUGAAAUUG against RNF148	0.493
UAAUCUAUCCAGGAAUUCC against TTC5	0.1
UUCAGUUGUGAUAAGUUGC against TLR6	-0.0452
UUUGAUACCUCCUUUACCC against HELB	0.388
UUCUGAGCAGGUUCUACUG against SGOL1	-2.98
UCAUCUAAAAUCUCGGUAG against POLE	-2.51
AUUUUGUCACUGGAAAGGC against OIP5	0.784
UCAGGGUAUUUGGUGAGGG against KCTD1	-0.632
UGGAUUAGCAUGACAGACC against COPB1	-2.98
UCUGUUGCUGCCUAAACUC against TMEM198B	0.298
AAACUUCUUGGGUUUCUAC against ZBTB8OSP1	0.246
AAAUCCACAAUCCAGGGAG against SPATA31E2P	0.176
UUCGAUCAAAAUACAAGGC against GLDN	-0.856
